Results reported in PubChem BioAssay (Tox21).
“And” between values parts separate entries of the source, which are not always exact repeats. Identical values can stand only once. Inconclusive results are not listed. Where a call stands in place of a potency, no number is given. The source made the active and inactive calls. Calls come from the whole dose curve; as a rule, active = well fitted cell-killing curve with a large enough effect in the repeat runs; inconclusive = weak or mixed curves, or effect the other way; inactive = no such curve, though single readings can be large or run the other way.

Assay: qHTS assay to identify small molecule antagonists of the glucocorticoid receptor (GR) signaling pathway - cell viability counter screen (AID 720693); note: nearly all actives have a fitted effect of over 55% in size
Settings: GR-bla HeLa viability, CellTiter-Glo luminescence, 18 h, with 5 nM dexamethasone present; series mostly up to 58.5 µM

Row | Structure (SMILES) | outcome
1 | O=C(O)CN(CCN(CC(=O)O)CC(=O)O)CCN(CC(=O)O)CC(=O)O | inactive
2 | CCN(CCCc1ccccc1)CCCc1ccccc1 | inactive
3 | CC(C)S | inactive
4 | CC1(C)C(=O)N(Cl)C(=O)N1Br | inactive
5 | ClC(Cl)Cl | inactive
6 | CCNCCO | inactive
7 | CCc1nnc(NS(=O)(=O)c2ccc(N)cc2)s1 | inactive
8 | O=S(=O)(O)C(F)(F)F | inactive
9 | CC1CN(c2ccccc2)NC1=O (stereo not drawn) | inactive
10 | COc1ccc(S(=O)(=O)Nc2nnc(CC(C)C)s2)cc1 | inactive
11 | COc1cc(Cl)ccc1Cl | inactive
12 | C[C@]12C(=O)OC(=O)[C@H]1[C@H]1C=C[C@@H]2C1 | inactive
13 | CC(C)C[C@H](NC(=O)OCC1c2ccccc2-c2ccccc21)C(=O)O | inactive
14 | O=c1[nH]c(=O)n([C@H]2C[C@H](O)[C@@H](CO)O2)cc1C(F)(F)F | inactive
15 | CC(C)(CO)[C@@H](O)C(=O)NCCC(=O)O | inactive
16 | O=c1oc2c(O)c(O)cc3c(=O)oc4c(O)c(O)cc1c4c23 | inactive
17 | O=C(O)c1ccccc1Nc1cc(Cl)ccc1C(=O)O | inactive
18 | CC(=O)Nc1ccc(C)c(Cl)c1 | inactive

Row | Structure (SMILES) | outcome
19 | Cc1cccc(C)c1NC(=O)CN1CCCCCC1 | inactive
20 | CCOC(=O)C1CC(=O)C(=C(O)C2CC2)C(=O)C1 (stereo not drawn) | inactive
21 | CC1=C(O)C(=O)OC1C (stereo not drawn) | inactive
22 | CC(C)=CCCC(C)CCOC=O (stereo not drawn) | inactive
23 | Oc1ccccc1F | inactive
24 | NC/C=C/C(=O)O | inactive
25 | CCCCCCCCc1ccc(S(=O)(=O)O)cc1 | inactive
26 | COC(=O)c1ccc(OC)cc1 | inactive
27 | CCc1cc(Cl)c(OC)c(C(=O)NC[C@@H]2CCCN2CC)c1O | inactive
28 | FC(F)(F)c1ccccc1 | inactive
29 | C=CC1CO1 (stereo not drawn) | inactive
30 | OCCN1CCN(CCO)CC1 | inactive
31 | CN1CCN(c2c(F)cc3c(=O)c(C(=O)O)cn4c3c2SCC4)CC1 | inactive
32 | COc1ccc2nc(NC(=O)Nc3ccccc3)sc2c1 | inactive
33 | CC(=O)Oc1cc(C(C)C)c(OCCN(C)C)cc1C | inactive
34 | CC/C=C\CCOC(=O)CCCCC | inactive
35 | CCCCOc1cc(C(=O)NCCN(CC)CC)c2ccccc2n1 | inactive
36 | CC1=NN(c2cc(Cl)c(S(=O)(=O)O)cc2Cl)C(=O)C1N=Nc1ccc(S(=O)(=O)O)cc1 (stereo not drawn) | inactive

Assay: qHTS assay for identifying genotoxic compounds that show differential cytotoxicity against isogenic chicken DT40 cell lines with known DNA damage response pathways - wild type cell line (AID 743012); note: nearly all actives have a fitted effect of over 60% in size; note: potency is the fitted concentration of half-maximal effect
Settings: DT40 wild type chicken cells viability, CellTiter-Glo, 40 h; series mostly up to 68.4 µM
In short: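 Cytotoxicity in repair-proficient parental chicken DT40 cells serves as the comparator for Rad54/Ku70- and Rev3-deficient lines. Cells were exposed to compounds for 40 h at 37 C/5% CO2, and ATP-based luminescence (CellTiter-Glo) measured viability.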

Row | Structure (SMILES) | Potency
37 | O=C(O)CN(CCN(CC(=O)O)CC(=O)O)CCN(CC(=O)O)CC(=O)O | 18.8 µM (active)
38 | CCN(CCCc1ccccc1)CCCc1ccccc1 | 2.02 µM (active)
39 | CC(C)S | inactive
40 | CC1(C)C(=O)N(Cl)C(=O)N1Br | inactive
41 | ClC(Cl)Cl | inactive
42 | CCNCCO | inactive
43 | CCc1nnc(NS(=O)(=O)c2ccc(N)cc2)s1 | inactive
44 | O=S(=O)(O)C(F)(F)F | inactive
45 | CC1CN(c2ccccc2)NC1=O (stereo not drawn) | inactive
46 | COc1ccc(S(=O)(=O)Nc2nnc(CC(C)C)s2)cc1 | inactive
47 | COc1cc(Cl)ccc1Cl | inactive
48 | C[C@]12C(=O)OC(=O)[C@H]1[C@H]1C=C[C@@H]2C1 | inactive
49 | CC(C)C[C@H](NC(=O)OCC1c2ccccc2-c2ccccc21)C(=O)O | inactive
50 | O=c1[nH]c(=O)n([C@H]2C[C@H](O)[C@@H](CO)O2)cc1C(F)(F)F | 0.944 µM (active)
51 | CC(C)(CO)[C@@H](O)C(=O)NCCC(=O)O | inactive
52 | O=c1oc2c(O)c(O)cc3c(=O)oc4c(O)c(O)cc1c4c23 | inactive
53 | O=C(O)c1ccccc1Nc1cc(Cl)ccc1C(=O)O | inactive
54 | CC(=O)Nc1ccc(C)c(Cl)c1 | inactive

Row | Structure (SMILES) | Potency
55 | Cc1cccc(C)c1NC(=O)CN1CCCCCC1 | inactive
56 | CCOC(=O)C1CC(=O)C(=C(O)C2CC2)C(=O)C1 (stereo not drawn) | inactive
57 | CC1=C(O)C(=O)OC1C (stereo not drawn) | inactive
58 | CC(C)=CCCC(C)CCOC=O (stereo not drawn) | 48.6 µM (active)
59 | Oc1ccccc1F | inactive
60 | NC/C=C/C(=O)O | inactive
61 | CCCCCCCCc1ccc(S(=O)(=O)O)cc1 | inactive
62 | COC(=O)c1ccc(OC)cc1 | inactive
63 | CCc1cc(Cl)c(OC)c(C(=O)NC[C@@H]2CCCN2CC)c1O | 5.96 µM (active) and 8.04 µM (active) and 6.68 µM (active)
64 | FC(F)(F)c1ccccc1 | inactive
65 | C=CC1CO1 (stereo not drawn) | inactive
66 | OCCN1CCN(CCO)CC1 | inactive
67 | CN1CCN(c2c(F)cc3c(=O)c(C(=O)O)cn4c3c2SCC4)CC1 | 10.6 µM (active)
68 | COc1ccc2nc(NC(=O)Nc3ccccc3)sc2c1 | 18.8 µM (active)
69 | CC(=O)Oc1cc(C(C)C)c(OCCN(C)C)cc1C | inactive
70 | CC/C=C\CCOC(=O)CCCCC | inactive
71 | CCCCOc1cc(C(=O)NCCN(CC)CC)c2ccccc2n1 | 11.4 µM (active)
72 | CC1=NN(c2cc(Cl)c(S(=O)(=O)O)cc2Cl)C(=O)C1N=Nc1ccc(S(=O)(=O)O)cc1 (stereo not drawn) | inactive

Assay: qHTS assay for identifying genotoxic compounds that show differential cytotoxicity against isogenic chicken DT40 cell lines with known DNA damage response pathways - Rev3 mutant cell line (AID 743014); note: nearly all actives have a fitted effect of over 55% in size; note: potency is the fitted concentration of half-maximal effect
Settings: chicken DT40 Rev3-/- viability, CellTiter-Glo, 40 h; series mostly up to 68.4 µM

Row | Structure (SMILES) | Potency
73 | O=C(O)CN(CCN(CC(=O)O)CC(=O)O)CCN(CC(=O)O)CC(=O)O | 26.6 µM (active)
74 | CCN(CCCc1ccccc1)CCCc1ccccc1 | 1.27 µM (active)
75 | CC(C)S | inactive
76 | CC1(C)C(=O)N(Cl)C(=O)N1Br | inactive
77 | ClC(Cl)Cl | inactive
78 | CCNCCO | inactive
79 | CCc1nnc(NS(=O)(=O)c2ccc(N)cc2)s1 | inactive
80 | O=S(=O)(O)C(F)(F)F | inactive
81 | CC1CN(c2ccccc2)NC1=O (stereo not drawn) | inactive
82 | COc1ccc(S(=O)(=O)Nc2nnc(CC(C)C)s2)cc1 | inactive
83 | COc1cc(Cl)ccc1Cl | inactive
84 | C[C@]12C(=O)OC(=O)[C@H]1[C@H]1C=C[C@@H]2C1 | inactive
85 | CC(C)C[C@H](NC(=O)OCC1c2ccccc2-c2ccccc21)C(=O)O | inactive
86 | O=c1[nH]c(=O)n([C@H]2C[C@H](O)[C@@H](CO)O2)cc1C(F)(F)F | 0.133 µM (active)
87 | CC(C)(CO)[C@@H](O)C(=O)NCCC(=O)O | inactive
88 | O=c1oc2c(O)c(O)cc3c(=O)oc4c(O)c(O)cc1c4c23 | inactive
89 | O=C(O)c1ccccc1Nc1cc(Cl)ccc1C(=O)O | inactive
90 | CC(=O)Nc1ccc(C)c(Cl)c1 | inactive

Row | Structure (SMILES) | Potency
91 | Cc1cccc(C)c1NC(=O)CN1CCCCCC1 | inactive
92 | CCOC(=O)C1CC(=O)C(=C(O)C2CC2)C(=O)C1 (stereo not drawn) | inactive
93 | CC1=C(O)C(=O)OC1C (stereo not drawn) | inactive
94 | CC(C)=CCCC(C)CCOC=O (stereo not drawn) | 27.3 µM (active)
95 | Oc1ccccc1F | inactive
96 | NC/C=C/C(=O)O | inactive
97 | CCCCCCCCc1ccc(S(=O)(=O)O)cc1 | inactive
98 | COC(=O)c1ccc(OC)cc1 | inactive
99 | CCc1cc(Cl)c(OC)c(C(=O)NC[C@@H]2CCCN2CC)c1O | 7.5 µM (active) and 9.02 µM (active) and 9.44 µM (active)
100 | FC(F)(F)c1ccccc1 | inactive
101 | C=CC1CO1 (stereo not drawn) | inactive
102 | OCCN1CCN(CCO)CC1 | inactive
103 | CN1CCN(c2c(F)cc3c(=O)c(C(=O)O)cn4c3c2SCC4)CC1 | 18.8 µM (active)
104 | COc1ccc2nc(NC(=O)Nc3ccccc3)sc2c1 | 26.6 µM (active)
105 | CC(=O)Oc1cc(C(C)C)c(OCCN(C)C)cc1C | inactive
106 | CC/C=C\CCOC(=O)CCCCC | inactive
107 | CCCCOc1cc(C(=O)NCCN(CC)CC)c2ccccc2n1 | 5.07 µM (active)
108 | CC1=NN(c2cc(Cl)c(S(=O)(=O)O)cc2Cl)C(=O)C1N=Nc1ccc(S(=O)(=O)O)cc1 (stereo not drawn) | inactive
